# An excerpt weighted towards active compounds, which were near 19% of everything screened.
# IL1B secr inh: qHTS for Inhibitors of Inflammasome Signaling: IL-1-beta AlphaLISA Primary Screen; AID 743279, 2014; activity change, % at 57.5 µM; THP-1 LPS/ATP IL-1B secretion, AlphaLISA, 16 h; hits give low values; actives 4.7% (n = 360,000); in the data active = activity change below about -50%; inconclusive = mostly about -30% to -49%
#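 Secreted IL-1B measured by AlphaLISA bead assay after 16 h compound exposure of THP-1 cells; compounds (final up to 57.5 uM) added 1 h before LPS (250 ng/mL) and ATP (1.25 mM) stimulation; lower signal means less secretion.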
# TDP1 cell CPT: qHTS for Inhibitors of human tyrosyl-DNA phosphodiesterase 1 (TDP1): qHTS in cells in presence of CPT; chicken DT40 Tdp1-/-;hTDP1 cells + 20 nM CPT, ATP luminescence, 48 h; AID 686979, 2013; Potency, µM (doses to about 46.2 µM), hits mostly inhibitors; actives 12% (n = 420,000); note: nearly all actives have a fitted effect of over 55% in size
#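 Cell growth measured by CellTiter-Glo luminescence after a minimum 48 h, 37 C compound exposure with 20 nM CPT in Tdp1-knockout DT40 cells stably expressing hTDP1, seeded 400/well; qHTS titration format.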
# TGFb inhibitor: qHTS for Inhibitors of TGF-b; HepG2 CAGA-GFP TGF-b/SMAD3 reporter, GFP fluorescence, 18 h; TGF-beta stimulated, 500 pg/mL final; actives 1.2% (n = 410,000); Potency, µM (top dose mostly 46.1 µM), usual class: inhibitors; note: nearly all actives have a fitted effect of over 65% in size
#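 Read-out: total well GFP (ex488/em500-530) summed from mean per-cell fluorescence. Cells: HEPG2 CAGA-GFP, 1% FBS DMEM, 18 h at 37 degrees C with 500 pg/mL final TGF-beta. Unstimulated wells served as the full-inhibition control; stimulated DMSO wells = 0%.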
# HepG2 tox: qHTS for Inhibitors of TGF-b: Cytotox Counterscreen; actives 0.76% (n = 410,000); HepG2 CAGA-GFP viability, ATP luminescence, 18 h; AID 588856, 2011; Potency, µM (doses to about 46.1 µM), actives largely listed as cytotoxic
#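 CellTiter-Glo luminescence gave cytotoxicity after 18 hours at 37 degrees C. The cells were HepG2 CAGA-GFP in 1% FBS DMEM, stimulated with 500 pg/mL TGF-beta after compound addition. %Activity was normalised to no-cell wells (complete cell-killing) and DMSO (no toxicity), and curves were fitted and classified.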
# TDP1 inh: qHTS Assay for Inhibitors of Tyrosyl-DNA Phosphodiesterase (TDP1). recombinant TDP1, AlphaScreen DNA substrate cleavage. actives 0.28% (n = 350,000). Tyrosyl-DNA phosphodiesterase 1 (Homo sapiens), Q9NUW8. AID 485290, 2010. Potency, µM (top dose mostly 130 µM), hits mostly inhibitors; note: nearly all actives have a fitted effect of over 40% in size
# Target sequence (Q9NUW8 whole entry, looked up): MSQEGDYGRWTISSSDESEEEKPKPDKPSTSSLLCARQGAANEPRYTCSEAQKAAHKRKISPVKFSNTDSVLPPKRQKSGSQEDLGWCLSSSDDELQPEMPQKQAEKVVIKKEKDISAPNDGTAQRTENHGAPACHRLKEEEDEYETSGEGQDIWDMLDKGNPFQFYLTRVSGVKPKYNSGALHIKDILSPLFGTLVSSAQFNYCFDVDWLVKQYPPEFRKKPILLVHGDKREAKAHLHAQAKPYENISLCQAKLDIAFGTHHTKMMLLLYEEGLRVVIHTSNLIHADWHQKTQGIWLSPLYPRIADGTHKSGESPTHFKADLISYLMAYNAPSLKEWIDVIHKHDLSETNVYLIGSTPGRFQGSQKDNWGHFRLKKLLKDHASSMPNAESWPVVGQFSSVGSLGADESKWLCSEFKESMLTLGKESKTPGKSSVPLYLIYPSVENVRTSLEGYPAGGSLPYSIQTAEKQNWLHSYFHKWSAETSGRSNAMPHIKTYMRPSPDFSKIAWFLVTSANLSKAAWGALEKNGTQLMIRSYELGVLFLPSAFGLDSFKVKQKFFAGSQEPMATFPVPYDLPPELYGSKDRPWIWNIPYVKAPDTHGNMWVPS
#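 AlphaScreen read-out: signal falls as enzyme removes the 3' tyrosine-FITC from a 5'-biotinylated DNA oligo (15 nM, 5 min, RT). Enzyme was E. coli-made recombinant Tdp1 at 1 nM, exposed to compound for 15 min beforehand; beads 10 ug/ml, 10 min.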
# TDP1 cell noCPT: qHTS for Inhibitors of human tyrosyl-DNA phosphodiesterase 1 (TDP1): qHTS in cells in absence of CPT. Potency, µM (titrated, usually from 46.2 µM), hits mostly inhibitors. actives 15% (n = 420,000). DT40 Tdp1-/- hTDP1 cells, no CPT, ATP luminescence, 48 h; note: nearly all actives have a fitted effect of over 55% in size
#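 Chicken DT40 Tdp1-/- cells complemented with human TDP1, screened without camptothecin (DMSO vehicle only), 400 cells/well. Compounds pin-transferred, cells incubated at 37 °C for at least 48 hr. Growth read as ATP-dependent luminescence (CellTiter-Glo, 30 min at RT).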
# Numbers stand for hits; i = inactive; ? = inconclusive; nt = no result shown; [ ] = dose if it differs, or a comment. Unless noted, calls come from the whole dose curve; as a rule, active = well fitted curve in the direction sought with a large enough effect; inconclusive = small, poorly fitted or top-dose-only effect, or another doubt; inactive = no such curve, though single readings can be large; an effect the other way counts as inactive or inconclusive.
SMILES,IL1B secr inh,TDP1 cell CPT,TGFb inhibitor,HepG2 tox,TDP1 inh,TDP1 cell noCPT
O=C(Nc1ccc(S(=O)(=O)N2CCCCC2)cc1)c1ccc(=O)[nH]c1,i,?,i,i,i,?
O=C(Nc1ccccc1)N1CCCC2(CCN(C(=O)c3cnccn3)CC2)C1,nt,i,nt,nt,nt,i
CC(C)(C)OC(=O)N[C@H](C(=O)OC(C)(C)C)c1ccc2c(c1)OCO2,i,?,i,i,i,?
COC(=O)c1cc(NC(=O)CCc2c(C)nc3cc(-c4ccccc4)nn3c2C)cc(C(=O)OC)c1,nt,i,?,i,i,i
CC12CCC(C(=O)N3CCN(C(c4ccccc4)c4ccccc4)CC3)(OC1=O)C2(C)C (centres undefined),i,?,i,i,i,18.4µM
CCOc1cc(/C=N\NC(=O)c2ccc(NC(=O)C(C)(C)C)cc2)ccc1OC(=O)c1ccc(C)cc1,i,?,i,i,i,29.1µM
CCOC(=O)c1sc(NC(=O)c2ccc(S(=O)(=O)N3CCCCC3)cc2)nc1-c1ccccc1,i,i,i,i,i,?
Cc1cc(Nc2ccc(Br)c(C)c2)n2nc(-c3ccco3)nc2n1,nt,?,?,i,i,21µM
O=C(NNC(=O)C1C2C=CC(C2)C1C(=O)O)c1ccccc1O (centres undefined),i,i,i,i,i,i
C=CCOC(=O)[C@H](O)[C@@H](O)C(=O)OCC=C,nt,nt,nt,nt,i,nt
Cc1cc(C)c(NC(=O)C2CCN(C(=O)N3CC(C)Oc4ccc(Cl)cc43)CC2)c(C)c1 (centres undefined),nt,?,i,i,i,21µM
COc1cccc(-n2c(=O)c3c4c(sc3n(Cc3ccccc3C#N)c2=O)CCCC4)c1,nt,i,i,i,i,i
Cc1ccc(CSC2=Nc3ccccc3C3=NC(CC(=O)NC4CCCCC4)C(=O)N23)cc1 (centres undefined),nt,1.16µM,nt,i,i,1.16µM
COc1ccc(CNC(=O)Nc2ccc3c(c2)c(=O)n(C)n3Cc2cc(C)cc(C)c2)cc1,i,21µM,i,i,nt,?
O=Cc1ccc(-c2cc(Cl)ccc2Cl)[nH]1,i,i,i,i,i,i
O=C(NNC(=O)c1cc(-c2ccc(Cl)c(Cl)c2)nc2ccccc12)Nc1ccccc1,?,14.6µM,?,i,i,?
OC(c1ccc(-c2ccccc2)cc1)c1ncc(-c2cccc(F)c2)[nH]1 (centres undefined),i,i,?,i,nt,?
CCOc1ccc(OCC)c(NS(=O)(=O)c2c(C(=O)N3CCCCCC3)c(C)n(C)c2C)c1,nt,?,i,i,i,?
COc1ccc(S(=O)(=O)NCc2ccccn2)cc1Cl,i,i,?,i,i,i
CCOC(=O)c1c(NC(=O)COC(=O)c2cc(OC)c(OC)cc2[N+](=O)[O-])sc(C)c1CC,i,?,i,i,i,14.6µM
Cc1noc(C)c1COc1ccc(CC(=O)NCCc2ccccn2)cc1,i,i,i,i,nt,?
Cc1ccc(C)c(N2CCN(C(=O)c3ccc4c(=O)n(CCc5ccccc5)c(=O)[nH]c4c3)CC2)c1,nt,21µM,?,i,i,16µM
COc1ccccc1N(C)S(=O)(=O)c1ccc(C(=O)N2CCCC(C(F)(F)F)C2)cc1 (centres undefined),i,?,i,i,i,18µM
O=c1c(=O)n(-c2ccccc2)ccn1Cc1cccc(C(F)(F)F)c1,nt,?,i,i,i,?
CO[C@@H]1/C=C\CC(=O)N[C@@H](C)C(=O)OC[C@H](NS(=O)(=O)c2ccc(C)cc2)[C@H](C)/C=C\CC(=O)OC[C@H]1C,nt,nt,nt,nt,i[21 µM],nt
Fc1cccc(Cl)c1C1Nc2cccc3cccc(c23)N1,i,23µM,?,i,i,21µM
CC(=O)OCC1=C(C(=O)O)N2C(=O)[C@@H](NC(=O)CSc3ccncc3)[C@H]2SC1,i,i,i,i,7.9µM,i
Cn1c(C(=O)NCc2ccccc2Cl)cc2sc(Cl)cc21,nt,i,nt,i,i,?

# Screens (PubChem BioAssay)
